Source: PubChem BioAssay
MK inhibit = S. pneumoniae mevalonate kinase inhibition; purified MK, PK/LDH-coupled NADH absorbance 340 nm; inhibition, % at 10 µM; 0.48% of 65,000 active; AID 555;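 active = ranked among the strongest by inhibition in the single 10 µM screen, a fixed top-ranked set picked for dose follow-up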
Fluor 339 460 = intrinsic fluorescence of library compounds, ex339/em460 – biochemical, MLSMR library, data from DPM-DC assay, artefact control, profiling panel; compound autofluorescence, ex339/em460 nm, NADH buffer; hits give high values; 1 = no-compound wells, NADH background; AID 709; 5.5% of 65,000 active; fluorescence fold increase at 10 µM;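 active = at 10 µM, mean starting fluorescence two-fold or more over control wells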;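 note: signal is the first read of a kinetic run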
NADH enzymes = blocks coupling enzymes of NAD/NADH assays; coupled PK/LDH NADH assays, four targets; IC50, µM (titrated, usually from 10 µM), for the others: at the top dose inhibition; 0.02% of 65,000 active;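 active = single-dose screening hits from any of four coupled enzyme assays that gave an IC50 when retested across doses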;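 note: the DPM-DC format reads NADH fluorescence rather than 340 nm absorbance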
Abs 340nm = absorbance at 340 nm. compound absorbance at 340 nm, fold over control. fold change at 10 µM. 65,000 tested, under 10 active. AID 708;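 active = at 10 µM dose, initial 340 nm absorbance at least 2 fold that of control wells; inactive = change under 2 fold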;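 note: initial absorbance extrapolated from kinetic A340 decline of NADH oxidation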
DPM-DC inhibit = blocks S. pneumoniae diphosphomevalonate decarboxylase | calls only at 10 µM | AID 556 | purified DPM-DC, PK/LDH coupled NADH fluorescence | 0.49% of 65,000 active;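 active = the 320 compounds with the highest percent inhibition in the single-dose primary screen, excluding strongly autofluorescent ones, cut at about 32% in these data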;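 note: kinetic rate of NADH fluorescence loss reporting ADP formed by the decarboxylase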
Spn PMK inh = S. pneumoniae PMK inhibition. purified PMK, PK/LDH-coupled NADH absorbance 340 nm. inhibition, % at 10 µM. 0.49% of 65,000 active;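 active = top-ranked compounds by inhibition in the single 10 µM screen, taking a fixed number of the strongest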;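 note: 0% = full reaction with DMSO carrier and 100% = background rate without enzyme reaction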
* hit, by the source's call; i = inactive; x = not tested or not shown; + = active, no number. Shown are actives, neighbours in structure and some others; about 6.5% of the full set was active somewhere.

SMILES | MK inhibit | Fluor 339 460 | NADH enzymes | Abs 340nm | DPM-DC inhibit | Spn PMK inh
O=C(c1cccs1)c1ccc(-c2cccs2)s1 | 8 | 2.4* | 18% | 1.1 | i | 14
CC(=O)c1cc2c(O)c(O)ccc2o1 | 7 | 1.2 | 3% | 1.1 | i | 3
CCOc1nc(-c2ccc(OC)cc2)ccc1-c1noc(C)n1 | 6 | 3.8* | 7% | 1.2 | x | 8
O=C(c1cc2c(s1)-c1ccccc1OC2)N1CCN(c2ccccn2)CC1 | 7 | 2.1* | 4% | 1.1 | x | 0
COc1ccccc1-c1nnc(NC(=O)C(C)SC2=NCCS2)s1 (stereo not given) | 8 | 1.1 | 4% | 1.1 | i | 0
CCOC(=O)c1cnn2c(N)c(C#N)nnc12 | 2 | 1.1 | 1% | 1 | i | 1
COc1ccccc1N1CC(O)=C(c2nc3ccccc3c(=O)[nH]2)C1=N | 22 | 2.5* | 7% | 1 | i | 7
COc1cccc2[nH]c3c(=O)n(CCN(C)C)cnc3c12 | 13 | 3.8* | 15% | 1 | x | 16
Cc1ccc(CN(Cc2cc3cc(C)ccc3[nH]c2=O)C(=O)N2CCOCC2)cc1 | 8 | 1.6 | 14% | 1 | i | 15
CCCCNC(=O)c1cc2c(-c3ccc(Cl)cc3)nn(C)c2s1 | 3 | 1.5 | 1% | 1.1 | i | 0
CN1CCN(CCCNC(=O)c2ccc3c(c2)N(Cc2ccccc2)CCS3)CC1 | 0 | 2.1* | 8% | 1.1 | x | 16
Nc1c(S(=O)(=O)c2ccccc2)c2nc3ccccc3nc2n1Cc1ccco1 | 8 | 2.2* | 8% | 1.1 | x | 7
O=C(O)CC(c1ccc(Cl)cc1)n1cccc1 (stereo not given) | 3 | 1.1 | 4% | 1 | i | 9
COC(=O)c1[nH]c2cccc(OC)c2c1NC(=O)CCN1CCN(c2ccccc2OC)CC1 | 12 | 3.1* | 20% | 1 | + | 13
Cc1cc(=O)oc2cc(OCc3ccc(S(=O)(=O)N4CCOCC4)cc3)ccc12 | 2 | 2.1* | 1% | 1.1 | x | 0
Cc1oc(-c2ccccc2)nc1CS(=O)CC(=O)N1CCc2ccccc2C1 (stereo not given) | 5 | 1.1 | 5% | 1 | i | 3
Cc1cc(C(=O)NCC2CCCO2)n(-c2ccccc2)n1 (stereo not given) | 13 | 1.1 | 11% | 1.1 | i | 20
Cc1cc(NCCOCCO)n2ncc(-c3ccc(Cl)cc3)c2n1 | 11 | 2.6* | 15% | 1 | i | 9
COc1ccc(S(=O)(=O)N2CCC(C(=O)N3CCCCCC3)CC2)cc1 | 0 | 1.1 | 3% | 1 | i | 8
NCC[C@H](O)C(=O)N[C@@H]1C[C@H](N)[C@@H](O[C@H]2O[C@H](CN)[C@@H](O)[C@H](O)[C@H]2O)[C@H](O)[C@H]1O[C@H]1O[C@H](CO)[C@@H](O)[C@H](N)[C@H]1O | 4 | 1.1 | 1% | 1 | i | 0
NC(=O)CSc1nnc(-c2ccc(S(=O)(=O)N3CCOCC3)cc2)n1CC1CCCO1 (stereo not given) | 12 | 1.1 | 9% | 0.96 | i | 14
O=C(CSc1c2c(nc3ccc(Cl)cc13)CCCC2)N1CCN(C(=O)c2ccco2)CC1 | 1 | 1.1 | 4% | 0.99 | i | 12
COC(=O)c1[nH]c2cccc(OC)c2c1NC(=O)CN1CCN(c2cccc(OC)c2)C(C)C1 (stereo not given) | 4 | 3* | 13% | 1.1 | i | 10
COc1ccc(-c2ccc(-c3noc(-c4ccccc4)n3)c(OC)n2)cc1 | 10 | 3* | 5% | 1 | x | 16
CCn1c2ccccc2c2nnc(SCCCn3c(=O)[nH]c4ccccc43)nc21 | 12 | 1 | 5% | 1.1 | i | 1
SMILES | MK inhibit | Fluor 339 460 | NADH enzymes | Abs 340nm | DPM-DC inhibit | Spn PMK inh
C=CCn1c(C(C)NC(=O)COC)nc2ccccc21 (stereo not given) | 0 | 1.1 | 4% | 1 | i | 11
COc1ccc(OC)c(NC(=O)CSc2nnc(N)s2)c1 | 9 | 1.1 | 5% | 1.1 | i | 5
CC1Cn2c(nnc2-c2cc3ccccc3cc2O)S1 (stereo not given) | 4 | 2.9* | 11% | 1 | i | 9
Cc1cccc(-c2nc(CSCC(=O)N3CCN(Cc4ccc5c(c4)OCO5)CC3)c(C)o2)c1 | 0 | 1.1 | 4% | 0.98 | i | 13
COC(=O)c1cc(NCc2c(F)cccc2Cl)ccc1N1CCOCC1 | 4 | 2.6* | 16% | 1 | + | 10
CCNc1nc(NC(C)C)nc(N(C#N)CCOc2ccc(Cl)cc2Cl)n1 | 0 | 1 | 3% | 0.99 | i | 10
CCOC(=O)N1CCN(C(=O)C2CCCN(S(C)(=O)=O)C2)CC1 (stereo not given) | 0 | 1 | 8% | 1 | i | 23
O=c1[nH]c(-c2ccncc2)nc2ccccc12 | 21 | 1.2 | 24% | 1.1 | + | 18
CCN(CC)S(=O)(=O)c1ccc2oc(C(=O)Nc3ccc(OC)cc3OC)c(C)c2c1 | 0 | 1.2 | 12% | 1 | i | 9
O=c1oc2cc(O)ccc2c2oc3cc(O)ccc3c12 | 5 | 2.4* | 5% | 1 | x | 8
COc1cccc(-n2c(C)c(C(C)=O)c(C(C)=O)c2C)c1 | 14 | 1 | 5% | 1 | i | 0
O=C(NCc1ccccn1)c1coc(=O)c(Br)c1 | 11 | 2.4* | 9% | 1.2 | x | 7
COc1ccccc1/C=C/CN1CC(C)OC(C)C1 (stereo not given) | 48* | 1.1 | 16% | 1.1 | i | 0
CCCn1c(=S)[nH]c2cc(C(=O)NCC3CCCO3)ccc2c1=O (stereo not given) | 7 | 1.1 | 4% | 1.1 | i | 5
COc1ccc2c(C)c(C(=O)NCC(C)O)oc2c1OC (stereo not given) | 4 | 2.3* | 10% | 1.1 | x | 15
CN(C)CC(O)COc1cc2ccccc2cc1C(=O)N1CCCCC1 (stereo not given) | 0 | 1.1 | 3% | 1 | i | 8
CN(C)CCCNC(=O)C1CCNCC1 | 1 | 1.1 | 0% | 1 | i | 0
COc1ccccc1NC(=O)CC1Nc2ccccc2NC1=O (stereo not given) | 11 | 1.4 | 10% | 1.1 | i | 6
CC(C)NCC(O)Cn1c2c(c3ccccc31)CCc1c-2cnn1-c1ccccc1 (stereo not given) | 9 | 3.9* | 10% | 1.1 | x | 10
CCOc1ccccc1C1C(C(N)=O)=C(C)Nc2nc(CCCO)nn21 (stereo not given) | 6 | 1.1 | 3% | 1 | i | 4
Cn1c(NCc2c[nH]c3ccccc23)nc2ccccc21 | 2 | 1.1 | 4% | 0.98 | i | 11
C=CCOC(=O)COc1ccc2c(C)c(C)c(=O)oc2c1 | 6 | 2.1* | 7% | 1.1 | x | 8
COC(=O)c1ccc(Cc2ccc(C(=O)OC)o2)o1 | 0 | 0.99 | 6% | 0.99 | i | 19
COc1ccc(-c2ccc(-c3noc(-c4ccc(OC)c(OC)c4)n3)c(OC)n2)cc1 | 14 | 3.9* | 15% | 1.1 | x | 15
COc1ccc(CNc2nc(-c3cccnc3)nn2C(=O)c2cccs2)cc1 | 1 | 1.1 | 1% | 1.1 | i | 0
Cc1cccn2c(=O)c3cc(C(=O)N4CCc5ccccc5C4)n(C)c3nc12 | 5 | 5* | 8% | 1.1 | x | 10
CCn1cc(C2=NOC(C(=O)Nc3cc(C)nn3-c3ccccc3)C2)c(C)n1 (stereo not given) | 0 | 1.1 | 1% | 0.98 | i | 8
Cc1cc(NC(=O)C2CCCN(S(=O)(=O)c3cnc[nH]3)C2)ccc1Br (stereo not given) | 1 | 1.1 | 1% | 1.1 | i | 2
